Tb PYK inh: inhibitors of Trypanosoma brucei pyruvate kinase. Potency, µM (highest dose often 76.8 µM), without a hit: at the highest dose activity, negative = inhibition, hits mostly inhibitors. TbPYK enzyme, Kinase-Glo Plus ATP luminescence, 45 min. hit rate 0.12% among 410,000. Q57TT1; note: potency is the fitted concentration of half-maximal effect; % is set by controls: 0 for no effect and ±100 for the full control effect; nearly all actives have a fitted effect of over 50% in size
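Quantitative HTS: titrated library compounds versus trypanosomal pyruvate kinase in TEA buffer (pH 7.2) containing KCl, MgCl2, BSA and Tween-20. Reactions were initiated with ADP, 130 uM final. Kinase-Glo Plus luminescence was read after 45 min at RT.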
Shiga inhibitor: blocks Shiga toxin action in Vero cells. Vero cells, Shiga toxin protein synthesis inhibition reporter. inhibition, % at 38.7 µM. hit rate 9.2% among 290,000. AID 2315; in the data active = inhibition mostly above about 28%, no sharp cut-off; inactive = mostly below about 43%; note: 0% is about no effect
CHX counter: affects cycloheximide protein synthesis inhibition readout, counter-screen; cell reporter, cycloheximide protein synthesis inhibition counterscreen; max response, %; hit rate 12% among 300,000; AID 2314; in the data active = max response mostly above about 13%, no sharp cut-off; inactive = mostly below about 14%; note: read at 38.3 µM for the half of the compounds with a filed dose; 0% is about no effect
LmPK inh: inhibitors of Leishmania mexicana pyruvate kinase | Q27686 | purified LmPK, Kinase-Glo ATP luminescence, 1 h | Potency, µM (highest dose often 57.5 µM), without a hit: at the highest dose activity change, negative = inhibition, usual class: inhibitors | hit rate 0.37% among 290,000 | AID 1721; note: potency is the fitted concentration of half-maximal effect; % is set by controls: 0 for no effect and ±100 for the full control effect
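Kinase-Glo luminescence read after 1 h RT reaction of 0.1 nM LmPK with 0.5 mM PEP and 0.1 mM ADP. Activity scaled between uninhibited and enzyme-free controls.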
Giardia FBPA inh: blocks Giardia fructose-bisphosphate aldolase activity; purified Giardia FBPA; Potency, µM (top dose mostly 59.6 µM), without a hit: at the top dose activity, negative = inhibition, most hits filed as inhibitors; hit rate 0.71% among 290,000; AID 2451; note: potency is the fitted concentration of half-maximal effect; % is set by controls: 0 for no effect and ±100 for the full control effect; nearly all actives have a fitted effect of over 55% in size
Target sequence (A8B2U2 whole entry, looked up): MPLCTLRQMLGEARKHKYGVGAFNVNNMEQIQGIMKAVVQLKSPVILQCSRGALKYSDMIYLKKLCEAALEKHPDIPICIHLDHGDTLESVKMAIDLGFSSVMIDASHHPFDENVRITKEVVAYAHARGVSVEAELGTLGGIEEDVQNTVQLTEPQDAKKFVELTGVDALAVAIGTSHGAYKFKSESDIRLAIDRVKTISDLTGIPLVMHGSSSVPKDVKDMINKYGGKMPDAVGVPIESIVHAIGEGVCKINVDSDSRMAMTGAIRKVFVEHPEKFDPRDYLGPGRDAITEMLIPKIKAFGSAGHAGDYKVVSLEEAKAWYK
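Giardia FBPA (40 nM reagent) was preincubated 10 min at RT with compound (up to 57.5 uM final), then substrate plus GAPDH/TPI/NAD/arsenate coupling system with diaphorase/resazurin was added; resorufin fluorescence (525/598 nm) was read after 20 min.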
Sm TGR block: blocks Schistosoma mansoni thioredoxin glutathione reductase; Q962Y6; purified TGR, DTNB reduction, TNB absorbance 405 nm; Potency, µM (titrated, usually from 114 µM), inactives show at the highest dose activity change, negative = inhibition, hits mostly inhibitors; hit rate 3% among 360,000; note: potency is the fitted concentration of half-maximal effect; % is set by controls: 0 for no effect and ±100 for the full control effect; nearly all actives have a fitted effect of over 60% in size
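TGR 20 nM + NADPH 100 uM (dispensed conc.), cpd preinc 15 min RT; start with NADPH (500 uM addition) then DTNB (15 mM addition). Kinetic TNB absorbance, 405 nm filter. Four-parameter Hill fit across titration.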
Numbers without * were called inactive; ? = inconclusive; / = no result given; [ ] = remark or other dose. The sample as a whole holds a higher share of hits than the screen did. Unless noted, calls come from the whole dose curve; as a rule, active = well fitted curve in the direction sought with a large enough effect; inconclusive = small, poorly fitted or top-dose-only effect, or another doubt; inactive = no such curve, though single readings can be large; an effect the other way counts as inactive or inconclusive.

SMILES	Tb PYK inh	Shiga inhibitor	CHX counter	LmPK inh	Giardia FBPA inh	Sm TGR block
N/C(=N\OC(=O)C1CCCCC1)c1ccc(Br)cc1	1%	51*	23*	0%	6%	-3%
CC1=C(C(N)=O)C(c2ccccc2F)n2nc(-c3ccc(Cl)cc3)nc2N1 (configuration not stated)	2%	/	/	/	/	-1%
S=C(NCc1ccccc1Cl)NC1CCCC1	-3%	20	-2	3%	1%	5%
COc1cc2ccccc2cc1C(=O)Nc1ccc(Br)cn1	1%	86	25*	-5%	9%	-5%
CCC(C)S(=O)(=O)c1oc(-c2ccc(F)cc2)nc1S(=O)(=O)c1ccc(F)cc1 (configuration not stated)	4%	/	/	/	/	5.6µM*
CO[C@H]1COC(=O)[C@H]2CCCN2C(=O)C/C=C\[C@@H](C)[C@H](OC)COC(=O)[C@@H](OCc2ccccc2)/C=C\[C@@H]1C	/	/	/	/	1%[12.9 µM]	/
COc1cc2ccc(=O)oc2c(O)c1O	?	/	/	/	25µM*	/
O=C(CSc1ccc2nnc(CCNC(=O)c3ccccc3)n2n1)NCc1ccco1	-3%	-5	-2	2%	/	42%
O=C(Nc1ccc(C(=O)N2CCC(N3CCCC3)CC2)cc1)c1ccc(Br)o1	-1%	/	/	/	/	25µM*
COc1ccc(NC(=O)N2CCCC(CCC(=O)N(C)CCc3ccccn3)C2)cc1 (configuration not stated)	-5%	91*	30*	-6%	-18%	2%[57.1 µM]
O=C(c1ccc(COc2ccc(Cl)cc2)cc1)N1CCCCC1	-7%	91*	24*	-14%	1%	/
CC(=O)Nc1ccc(NC(=O)CCn2nnc3ccccc32)cc1	-21%	16	10	1%	-1%	7%
c1cncc(CSc2ccc(-c3ccc4c(c3)OCO4)nn2)c1	-4%	99*	57*	7%[11.5 µM]	-12%	-2%
O=C(Nc1c(Cl)cc(Cl)cc1C(=O)NCCN1CCOCC1)c1ccc(Cl)cc1Cl	-3%	17	-5	1%	0%	0%
O=C1N(c2ccccc2)C[C@@H]2C[C@@H](c3cccs3)N3CCC[C@@]123	-4%	-28	-1	-5%	-13%	16µM*
CC(C)CC1NC(=O)c2cccnc2-n2c1nc1ccccc1c2=O (configuration not stated)	-5%	/	/	/	/	/
COc1ccc(CC(=O)OCC(=O)Nc2ccc(F)cc2)cc1	1%	/	/	/	/	5%
Cc1ccc(Nc2nc(CSc3nnnn3-c3ccccc3)cs2)cc1	-3%	36	16	1%	0%	0%
CCCCN1CC(N2CCN(Cc3ccccc3)CC2)CS1(=O)=O (configuration not stated)	-6%	/	/	/	/	/
O=C(NC1CCCCC1)c1ccc(-c2cn[nH]c2)c2ccoc12	1%	/	/	/	/	/
CCCCCCCCCC(=O)O	-3%	/	/	/	/	/
O=c1oc(-c2ccccc2NS(=O)(=O)c2ccc(F)cc2)nc2ccccc12	-1%	-6	-3	-1%	7%	-2%
O=C(O)[C@H]1CN[C@H](C(=O)O)C1	/	/	/	/	-7%	/
COc1ccc(C(=O)c2c[nH]cc2-c2ccccc2)cc1	6%	12	0	2%	-1%	2%
Cn1c(N)c(C(=O)CCl)c(=O)n(Cc2ccccc2)c1=O	2%	-21	-4	3%	3%	11µM*
SMILES	Tb PYK inh	Shiga inhibitor	CHX counter	LmPK inh	Giardia FBPA inh	Sm TGR block
O=C(O)Cn1c(C(=O)Nc2nc(-c3ccccc3Cl)cs2)cc2ccccc21	0%	8	-6	/	-11%	/
CCN1CCN(Cc2coc3ccc(C)cc3c2=O)CC1	0%	38*	27*	2%	0%	?
COCc1c(C(=O)N2CCc3ccccc32)oc2ccccc12	6%	70*	14	-3%	-11%	9%
Cc1ccc(NC(=O)CCSc2nnc3ccccn23)cc1	-7%	32	-2	0%	1%	-26%
CCCCc1ccc(NC(=S)NCC2CCCO2)cc1 (configuration not stated)	-5%	33*	8.8*	0%	-1%	-14%
N/C(=N\OC(=O)C1CCCCC1)c1ccc(Cl)cc1	-2%	46	28*	-5%	/	?
CCCc1ccc(S(=O)(=O)N2CCC(c3nnc(-c4cccc(C)c4)o3)CC2)cc1	-25%	/	/	/	/	-1%
O=S(=O)(c1ccc(F)cc1)c1nc(-c2ccco2)oc1Nc1ccccc1	7%	114*	50*	-1%	-2%	4%
COc1ccccc1OCC(=O)Nc1nnc(-c2ccco2)s1	-5%	35	47*	3%	0%	32µM*
COc1ccc(CNC(=O)CCNS(=O)(=O)c2ccc(NC(C)=O)cc2)cc1OC	3%	/	/	/	/	-6%
CCOC(=O)C(C)On1c(-c2ccccc2)nc2ccc([N+](=O)[O-])cc21 (configuration not stated)	-5%	50*	35*	-11%	?	22%
Cc1ccc(Nc2ncnc(N)n2)cc1C	-14%	50*	26*	-1%	-5%	0%
C[C@H]1Cc2c(COc3ccccc3)nc3c(c2CO1)CN(C(=O)Cc1cccs1)CC3	/	/	/	-9%[11.5 µM]	6%[12.9 µM]	/
CCc1c(C)[nH]c2nc3ccccc3n2c1=O	3%	-6	1	4%	-5%	0%
CCN(CC)CCCN(Cc1cc2cc3c(cc2[nH]c1=O)OCO3)C(=O)Nc1ccccc1OC	-5%	-5	-1	-2%	0%	-3%
CN(C)C(=O)Oc1ccc2c(c1)O/C(=C\c1cccc([N+](=O)[O-])c1)C2=O	0%	-5	-1	0%	3%	-9%
Nc1cccc(CCc2nc3cc4ccccc4cc3[nH]2)c1	-4%	36*	22*	5%	6%	-10%
Cc1cccc(NC(=O)CSc2nnc(-c3ccco3)c(-c3ccco3)n2)c1C	?	-5	2	12%	?	3.5µM*
CCn1cc(S(=O)(=O)c2ccccc2)c(=O)c2cc(F)c(N3CCCC3)cc21	7%	/	/	/	/	-4%
COc1ccc(S(=O)(=O)N2CCCCC2c2cc(C(=O)Nc3ccc(OC)cc3C)no2)cc1 (configuration not stated)	-4%	/	/	/	/	/
COC(=O)c1ccc(NC(=O)CCc2c(C)nc3c(c(C)nn3C(C)(C)C)c2C)cc1	0%	/	/	/	/	15%
COc1ccc(S(=O)(=O)N2CCCC(C(=O)N3CCN(Cc4ccccc4)CC3)C2)cc1Cl (configuration not stated)	4%	/	/	/	/	/
Cc1ccc(/C=C(\NC(=O)c2ccccc2)C(=O)NCCc2ccccn2)o1	0%	24	11*	0%	-18%	-34%
Cc1ccsc1/C=N/NC(=O)c1ccc2ccccc2c1	-17%	73*	44*	-3%	-2%	-22%
